The record followed here is PubChem BioAssay (Tox21).

Results filed as inconclusive are left out. A call without a number means that no potency is given here. A number with no mark means an inactive call. Activity calls are given as the source filed them. Unless noted, the call rests on the fitted dose curve.

Beta-2 adrenergic receptor (Homo sapiens), sequence (P07550 whole entry, looked up): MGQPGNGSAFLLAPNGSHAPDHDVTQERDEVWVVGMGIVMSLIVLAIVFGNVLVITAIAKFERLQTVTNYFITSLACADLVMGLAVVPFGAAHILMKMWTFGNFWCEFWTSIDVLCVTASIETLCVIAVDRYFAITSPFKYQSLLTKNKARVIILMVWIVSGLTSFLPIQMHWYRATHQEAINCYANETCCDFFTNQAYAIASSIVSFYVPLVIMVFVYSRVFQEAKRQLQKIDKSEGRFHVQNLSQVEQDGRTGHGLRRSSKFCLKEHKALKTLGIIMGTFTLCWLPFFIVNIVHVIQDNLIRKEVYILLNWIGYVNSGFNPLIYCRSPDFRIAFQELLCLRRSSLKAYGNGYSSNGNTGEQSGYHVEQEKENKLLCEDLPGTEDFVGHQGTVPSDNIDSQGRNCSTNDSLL

Test system in the first assay: not listed separately
Nature of the assay: cAMP Responsive Elements (CRE) small molecule antagonists, cell-based qHTS assay (AID 1963591; active means well fitted inhibition curve with a large enough effect in the signal ratio in the repeat runs, not every such curve was filed as active; the % refers to the signal ratio). As to conditions: CRE-bla HEK293T, beta-lactamase FRET ratio; series mostly up to 92.4 µM; activity change, negative = inhibition: at the top concentration. The procedure, abridged:
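qHTS in CRE-bla HEK 293T cells: compound in DMSO, then 0.25 uM NKH477 (final), 3 h at 37 °C/5% CO2; beta-lactamase FRET read-out after 2 h substrate incubation.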
A general note: Quantitative high-throughput screening tests each substance at several concentrations.
For the compound `O=c1[nH]cc(F)c(=O)[nH]1`, the Potency result was “inactive”.
Take `CC(=O)OC/C=C(C)/C=C/C=C(C)/C=C/C1=C(C)CCCC1(C)C`: the “activity change, negative = inhibition” value is 9.4% [at 42.4 µM].
On to `CCCCCCCCCCN`, for which the Potency entry was “inactive”.
As for `C[C@H]1C[C@H]2[C@@H]3CCC4=CC(=O)C=C[C@]4(C)[C@@]3(F)[C@@H](O)C[C@]2(C)[C@@]1(O)C(=O)CO`, the Potency result was “inactive”.
The same measure, in the same setting: then `CCCCN(CCCC)CCCC`, with “inactive”; and `CCCCCCC(C)O` (stereo not drawn), with “inactive”.
As for `O=[Se](O)O`, the activity change, negative = inhibition is 2.98% [at 18.9 µM].
For the compound `Cc1ccc(S(=O)(=O)NCl)cc1`, the Potency result was “inactive”.
On to `CCC(C)C=O` (stereo not drawn), for which the Potency entry was “inactive”.
`CC1(C)S[C@@H]2[C@H](NC(=O)[C@H](N)c3ccccc3)C(=O)N2[C@H]1C(=O)O`: the Potency entry is “inactive”.
`CC(C)[N+](C)(CCOC(=O)C1c2ccccc2Oc2ccccc21)C(C)C`: the Potency result was “inactive”.
With `Cn1c(=O)c2[nH]cnc2n(C)c1=O`, the Potency result is “inactive”.
Consider `CC(=O)c1ccc(O)cc1`, for which the Potency result was “inactive”.
Regarding `CC(C)CC(C)CC(O)CC(C)C` (stereo not drawn), the Potency result was “inactive”.
On the same count and under the same terms, for `CC(=O)Nc1ccc(C(=O)O)cc1` the value was “inactive”.
Still for that read-out and setting: then `Nc1c2c(nc3ccccc13)CCCC2`, with “inactive”.
On to `C=CCNC(N)=S`, for which the “activity change, negative = inhibition” value was 0.539% [at 42.4 µM].
In the case of `CC(=O)Nc1ccc(C(=O)CCl)cc1`, the “activity change, negative = inhibition” value is -2.73%.
For the compound `NC(=O)NO`, the Potency entry is “inactive”.
Consider `O=C(O)CN(CC(=O)O)CC(=O)O`, for which the Potency result is “inactive”.
For the compound `CN1C(C(=O)Nc2ccccn2)=C(O)c2ccccc2S1(=O)=O`, the Potency result is “inactive”.
On the same count and under the same terms, then `O=CCCCC=O`, with “inactive”; and `COCCc1ccc(OCC(O)CNC(C)C)cc1` (stereo not drawn), with “inactive”; and `CCN(CC)CCOC(=O)c1ccc(N)cc1`, with “inactive”.
Turning to `CC(C)Cc1ccc(C(C)C(=O)O)cc1` (stereo not drawn), the “activity change, negative = inhibition” value was 1.12% [at 42.4 µM].
In the case of `Cc1nnc(NS(=O)(=O)c2ccc(N)cc2)s1`, the Potency entry was “inactive”.

A further assay addresses Beta-2 adrenergic receptor (Homo sapiens) (UniProt P07550). Nature of the assay: Adrenergic beta2 receptor (ADRB2) small molecule antagonists, cell-based qHTS assay (AID 1963592). Further: nearly all actives have a fitted effect of over 50% in size. As to conditions: CHO-ADRB2 cells, isoproterenol-stimulated cAMP HTRF ratio, 0.5 h; series mostly up to 92.4 µM; activity change, negative = inhibition: at the top concentration. Put shortly:
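Cells (CHO, stable ADRB2 overexpression) incubated 18-20hr at 37C; compounds added from DMSO; agonist mix (1nM isoproterenol, 100uM IBMX, 25uM Ro-20-1724) added; 0.5hr RT; d2-cAMP and anti-cAMP-cryptate added; 1hr RT; 665/615 nm read.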
As for `CC(=O)O[C@]1(C(C)=O)CC[C@H]2[C@@H]3C[C@H](C)C4=CC(=O)CC[C@]4(C)[C@H]3CC[C@@]21C`, the Potency result is “inactive”.
`COC(=O)c1ccc(O)cc1`: the Potency entry was “inactive”.
With `CC(=O)CC(C)(C)O`, the Potency result was “inactive”.
With `O=c1[nH]cc(F)c(=O)[nH]1`, the Potency result was “inactive”.
In the case of `COc1ccc(Cl)cc1C(=O)NCCc1ccc(S(=O)(=O)NC(=O)NC2CCCCC2)cc1`, the Potency result was “inactive”.
`CC(=O)OC/C=C(C)/C=C/C=C(C)/C=C/C1=C(C)CCCC1(C)C`: the Potency result is “inactive”.
`CCCCCCCCCCN`: the Potency entry is “inactive”.
For `C[C@H]1C[C@H]2[C@@H]3CCC4=CC(=O)C=C[C@]4(C)[C@@]3(F)[C@@H](O)C[C@]2(C)[C@@]1(O)C(=O)CO`, the Potency entry is “inactive”.
With `CCCCN(CCCC)CCCC`, the Potency result is “inactive”.
Still for that read-out and setting: for `CCCCCCC(C)O` (stereo not drawn) the value was “inactive”.
Consider `O=[Se](O)O`, for which the Potency entry is “inactive”.
For `Cc1ccc(S(=O)(=O)NCl)cc1`, the Potency entry is “inactive”.
`CC(=O)O[C@]1(C(C)=O)CC[C@H]2[C@@H]3C=C(Cl)C4=CC(=O)CC[C@]4(C)[C@H]3CC[C@@]21C`: the Potency result was “inactive”.
As to `CCC(C)C=O` (stereo not drawn), the Potency entry was “inactive”.
Same read-out and setting: then `CC1(C)S[C@@H]2[C@H](NC(=O)[C@H](N)c3ccccc3)C(=O)N2[C@H]1C(=O)O`, with “inactive”; and `CC(C)[N+](C)(CCOC(=O)C1c2ccccc2Oc2ccccc21)C(C)C`, with “inactive”; and `CC(C)(C)NC(=O)[C@H]1CC[C@H]2[C@@H]3CC[C@H]4NC(=O)C=C[C@]4(C)[C@H]3CC[C@]12C`, with “inactive”.
Consider `Cn1c(=O)c2[nH]cnc2n(C)c1=O`, for which the Potency result is “inactive”.
With `CCCCC/C=C\C/C=C\CCCCCCCC(=O)O`, the Potency result was “inactive”.
Turning to `CCCc1c(OCCCCc2nn[nH]n2)ccc(C(C)=O)c1O`, the Potency entry is “inactive”.
Still for that read-out and setting: then `CC(=O)c1ccc(O)cc1`, with “inactive”.
In the case of `NC(=O)c1ccccc1O`, the Potency entry was “inactive”.
The same measure, in the same setting: for `CC(C)CC(C)CC(O)CC(C)C` (stereo not drawn) the value was “inactive”; for `C[C@]12CCC(=O)C=C1CC[C@@H]1[C@@H]2C(=O)C[C@@]2(C)[C@H]1CC[C@]2(O)C(=O)CO`, “inactive”.
For `CC(=O)Nc1ccc(C(=O)O)cc1`, the Potency entry is “inactive”.
Same read-out and setting: for `Nc1c2c(nc3ccccc13)CCCC2` the value was “inactive”; for `C[C@H]1C[C@@H]2[C@H]([C@@H](O)C[C@@]3(C)[C@H]2CC[C@]3(O)C(=O)CO)[C@@]2(C)C=CC(=O)C=C12`, “inactive”; for `C=CCNC(N)=S`, “inactive”.
`CC(=O)Nc1ccc(C(=O)CCl)cc1`: the Potency result was “inactive”.
With `CCOC(N)=O`, the Potency result is “inactive”.
As to `NC(=O)NO`, the Potency result was “inactive”.
Turning to `CN1C(C(=O)Nc2ccccn2)=C(O)c2ccccc2S1(=O)=O`, the Potency entry was “inactive”.
As for `O=CCCCC=O`, the Potency entry was “inactive”.
With `CCN(CC)CCOC(=O)c1ccc(N)cc1`, the Potency entry was “inactive”.
Still for that read-out and setting: then `CC(C)Cc1ccc(C(C)C(=O)O)cc1` (stereo not drawn), with “inactive”; and `O=c1c(-c2ccc(O)cc2)coc2cc(O)cc(O)c12`, with “inactive”.
Turning to `Cc1nnc(NS(=O)(=O)c2ccc(N)cc2)s1`, the Potency entry is “inactive”.
